The values that follow come from PubChem BioAssay.

The target of the first test is Fibroblast growth factor 2 (Homo sapiens) (UniProt P09038). Kind of test: FGF2 binders on small-molecule microarrays, primary screen, biochemical, small-molecule microarray, 635/667 nm fluorescence (AID 1133). The note with it: small-molecule microarray binding, FGF2, fluorescence 635/667; higher = more signal.
Fibroblast growth factor 2 (Homo sapiens), sequence (P09038 whole entry, looked up): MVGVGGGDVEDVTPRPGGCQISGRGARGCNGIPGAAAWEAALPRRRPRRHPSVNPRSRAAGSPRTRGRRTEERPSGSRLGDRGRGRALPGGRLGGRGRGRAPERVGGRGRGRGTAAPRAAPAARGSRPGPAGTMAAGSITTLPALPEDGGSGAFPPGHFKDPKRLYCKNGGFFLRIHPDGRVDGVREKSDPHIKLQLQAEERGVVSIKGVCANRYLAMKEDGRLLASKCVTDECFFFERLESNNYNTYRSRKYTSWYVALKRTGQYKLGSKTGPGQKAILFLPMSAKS
The compound `COC(=O)[C@@H]1N=C(c2ccc(OCCCO)cc2)O[C@@H]1c1ccccc1CN=[N+]=[N-]` had a composite z-score of -0.633.

Compound `COC(=O)[C@H](Cc1ccc(O)cc1)N1CC2=CCCC=C[C@@H]2[C@H]1[C@H](O)Cc1ccccc1` had a composite z-score of 0.348.

`C=CC[C@@]1(C(=O)N(C)C)N=C(c2ccc(OCCCO)cc2)O[C@@H]1c1ccccc1` returned a composite z-score of 0.298.

Test system in another test: not listed separately
As to the kind of experiment: mitochondrial membrane potential change in A549 cells, profiling panel, cell-based, JC-1 fluorescence, basal, 24 h, 100 nL (AID 1138).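 Further: A549 lung adenocarcinoma cells under basal conditions with no added stimulus; test concentration not given here.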 The settings on record: higher = more signal.
Take `CO[C@H]1O[C@H](CO)[C@@H](OC(=O)Nc2ccccc2)[C@@H]2OC(=O)[C@H](Cc3ccccc3)C/C=C/C[C@@H](Cc3ccccc3)C(=O)O[C@@H]12`: the z-score is 2.27.

The compound `CCCCC(=C=CC[C@@H](O)c1ccc(OCCO)cc1)C[C@@H](O)c1ccccn1` registered a z-score of 0.176.

In turn, `C=CCC(OC(C)=O)[C@@H]1[C@@H](N(Cc2cccc3ccccc23)C(=O)c2ccc(-c3ccccc3)cc2)c2cc(OCCCO)ccc2N1C(=O)c1ccc2ccccc2n1` (stereo partly specified) returned a z-score of -0.0419.

The compound `COCCOC(=O)N1C(=O)[C@@]2(c3cc(C#CC4(O)CCCCCC4)ccc31)[C@H](c1ccc(OCCO)cc1)N1[C@H](c3ccccc3)[C@H](c3ccccc3)OC(=O)[C@H]1[C@@H]2C(N)=O` yielded a z-score of -1.27.

In the case of `COc1ccc([Si](C)(C)[C@H]2[C@H](CCO)O[C@@]3(C(=O)N(Cc4ccc(N5CCOC5=O)cc4)c4ccccc43)[C@@H]2C)cc1`, the z-score is 0.533.

With `Cc1c(-c2ccc(-c3ccc(Cl)c(Cl)c3)o2)nc(-c2ccccc2)c2c1CO[Si]2(C(C)C)C(C)C`, the z-score was -0.777.

The compound `O=C1OCCC=C[C@H]2OC34C=CCN(CCN5CCOCC5)C(=O)[C@H]3N(CCCO)C(=O)[C@@H]4C12` (stereo partly specified) showed a z-score of -0.962.

`COC(=O)[C@@]1(Cc2ccc(F)cc2)[C@H]2c3cc(C(=O)N(C)C)n(CCO)c3C[C@H]2CN1C(=O)c1ccccc1` showed a z-score of -0.0423.
